# Bioassay records: PubChem BioAssay, National Center for Advancing Translational Sciences (NCATS)
# TDP1 block: qHTS Assay for Inhibitors of Tyrosyl-DNA Phosphodiesterase (TDP1) | Tyrosyl-DNA phosphodiesterase 1 (Homo sapiens), Q9NUW8 | 350,000 compounds, 0.28% hits | recombinant TDP1, AlphaScreen DNA substrate cleavage | Potency, µM (titrated, usually from 130 µM), for inactives: at the top dose activity change, negative = inhibition, usual class: inhibitors; note: potency is the fitted concentration of half-maximal effect; % is set by controls: 0 for no effect and ±100 for the full control effect; nearly all actives have a fitted effect of over 40% in size
# Target sequence (Q9NUW8 whole entry, looked up): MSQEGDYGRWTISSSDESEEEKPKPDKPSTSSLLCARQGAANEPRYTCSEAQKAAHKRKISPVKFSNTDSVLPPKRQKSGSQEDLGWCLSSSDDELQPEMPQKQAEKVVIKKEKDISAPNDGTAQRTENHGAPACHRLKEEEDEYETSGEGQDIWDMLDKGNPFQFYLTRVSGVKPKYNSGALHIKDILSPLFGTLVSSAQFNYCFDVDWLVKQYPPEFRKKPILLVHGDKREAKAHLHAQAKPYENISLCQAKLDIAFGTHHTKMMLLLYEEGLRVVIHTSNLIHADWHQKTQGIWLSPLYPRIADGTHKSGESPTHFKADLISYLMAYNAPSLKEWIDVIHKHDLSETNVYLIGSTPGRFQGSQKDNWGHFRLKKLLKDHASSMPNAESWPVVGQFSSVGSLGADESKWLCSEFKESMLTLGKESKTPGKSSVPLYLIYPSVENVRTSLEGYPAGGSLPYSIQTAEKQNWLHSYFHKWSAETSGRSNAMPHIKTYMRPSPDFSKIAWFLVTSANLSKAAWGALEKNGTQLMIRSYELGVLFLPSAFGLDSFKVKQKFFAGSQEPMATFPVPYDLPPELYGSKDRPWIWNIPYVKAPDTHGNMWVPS
#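 Here, a 5' biotin and 3' phosphotyrosine-FITC DNA oligonucleotide reports Tdp1 activity: intact substrate bridges AlphaScreen beads, while cleavage leaves a 3' phosphate and drops signal. All incubations at room temperature.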
# DT40 TDP1 no CPT: qHTS for Inhibitors of human tyrosyl-DNA phosphodiesterase 1 (TDP1): qHTS in cells in absence of CPT | 420,000 compounds, 15% hits | AID 686978, 2013 | Potency, µM (highest dose often 46.2 µM), inactives show at the highest dose activity change, negative = growth inhibition, usual class: inhibitors | DT40 Tdp1-/- hTDP1 cells, no CPT, ATP luminescence, 48 h; note: potency is the fitted concentration of half-maximal effect; % is set by controls: 0 for no effect and ±100 for the full control effect; nearly all actives have a fitted effect of over 55% in size
#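 Growth kinetics read by CellTiter-Glo luminescence after ≥48 hr at 37 °C. Cells: DT40 Tdp1-/- stably carrying human TDP1, 400 per well, compound exposure in the absence of CPT (DMSO vehicle).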
# uPA surface inh: qHTS for Inhibitors of Cell Surface uPA Generation; 330,000 compounds, 0.31% hits; cell surface uPA generation assay, qHTS; Potency, µM (top dose mostly 38.3 µM), without a hit: at the highest dose activity change, negative = inhibition, actives largely listed as inhibitors; active = well fitted inhibition curve with a large enough effect; inconclusive = small, poorly fitted or top-dose-only effect; inactive = no such curve, though single readings can be large or run the other way; tested in mouse RAW 264.7 cells; note: potency is the fitted concentration of half-maximal effect; % is set by controls: 0 for no effect and ±100 for the full control effect; nearly all actives have a fitted effect of over 55% in size
# miR-21 reporter: qHTS Assay for Modulators of miRNAs and/orActivators of miR-21; HeLa miR-21 FLuc reporter, luciferase, 48 h; Potency, µM (top dose mostly 38.3 µM), for the others: at the highest dose activity change, positive = activation, most hits filed as activators; 340,000 tested, under 10 active; AID 2288, 2010;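 note: % of control where 0% means no effect; miR-21 action dims this reporter so a rising signal means less miR-21 action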
#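 Using DMEM plus 10% FBS, HeLa miR-21-FLuc cells are incubated with test compounds (final up to about 40uM) for 48 hours; firefly luciferase signal is then imaged following reagent-mediated lysis.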
# DT40 TDP1 CPT: qHTS for Inhibitors of human tyrosyl-DNA phosphodiesterase 1 (TDP1): qHTS in cells in presence of CPT | chicken DT40 Tdp1-/-;hTDP1 cells + 20 nM CPT, ATP luminescence, 48 h | 420,000 compounds, 12% hits | AID 686979, 2013 | Potency, µM (top dose mostly 46.2 µM), for the others: at the highest dose activity change, negative = growth inhibition, hits mostly inhibitors; note: potency is the fitted concentration of half-maximal effect; % is set by controls: 0 for no effect and ±100 for the full control effect; nearly all actives have a fitted effect of over 55% in size
#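 Cell growth measured by CellTiter-Glo luminescence after a minimum 48 h, 37 C compound exposure with 20 nM CPT in Tdp1-knockout DT40 cells stably expressing hTDP1, seeded 400/well; qHTS titration format.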
# Active calls of the source: *; ? = inconclusive; nt = no result shown. Sampled rows, rich in hits. Any-hit rate of the full collection: about 16%. Unless noted, calls come from the whole dose curve; as a rule, active = well fitted curve in the direction sought with a large enough effect; inconclusive = small, poorly fitted or top-dose-only effect, or another doubt; inactive = no such curve, though single readings can be large; an effect the other way counts as inactive or inconclusive.
SMILES,TDP1 block,DT40 TDP1 no CPT,uPA surface inh,miR-21 reporter,DT40 TDP1 CPT
O=C(NCc1ccc(C(F)(F)F)cc1)c1cccc2c(-c3cccnc3)coc12,nt,-30%,nt,nt,?
CC(CCc1ccccc1)NC(=O)CCc1cn(C)c2ccccc12 (centres undefined),nt,18µM*,2%,0%,-1%
Cc1[nH]c2ccc(C(=O)N3CCN(Cc4ccccc4)CC3)cc2c1C,nt,-16%,0%,-29%,?
Cc1cccc2sc(NNC(=O)C3COc4ccccc4O3)nc12 (centres undefined),8%,?,-8%,-16%,?
O=[N+]([O-])c1ccc(COc2ccc(Br)cc2CN2CCOCC2)cc1,8%,?,5%,-11%,?
O=c1oc2cc(Oc3ccc(C(F)(F)F)cc3[N+](=O)[O-])ccc2c2c1CCC2,0%,-9%,-3%,-9%,-3%
O=[N+]([O-])c1nn(-c2ccc(Cl)cc2)n(O)c1=NCc1ccccc1,8%,?,-15%,-37%,10µM*
CCOC(=O)c1sc(NC(=O)c2ccccc2OC)nc1C,3%,?,-5%,-62%,8.2µM*
COc1cc(/C=C2\N=C(C)OC2=O)cc(Cl)c1OC(C)=O,nt,?,8%,0%,15µM*
Cc1nc2ccccc2c(=O)n1C1CCCCCC1,0%,?,-3%,-22%,?
O=C(Cc1ccc(NC(=O)C2CCCN(C(=O)CCc3ccccc3)C2)cc1)Nc1cccc(C(=O)N2CCCCC2)c1 (centres undefined),nt,?,-11%,nt,?
COc1ccc(Cl)cc1N(CC(=O)NC(C)(C)C)S(=O)(=O)c1ccc(C)c([N+](=O)[O-])c1,7%,21µM*,-2%,-8%,16µM*
COc1ccc([C@@H]2[C@@H](C(=O)C(C)(C)C)N3N=Cc4ccccc4[C@@H]3C23C(=O)OC(C)(C)OC3=O)cc1OC,-8%,-13%,2%,-5%,2%
CC1CCN(C(=O)CSc2c3c(nc4cc(Cl)ccc24)CCCC3)CC1,9%,?,nt,?,?
O=c1[nH]c(-c2ccc(F)cc2)nc2c1sc(=S)n2-c1ccccc1,-3%,6.5µM*,-1%,1%,?
C[C@H]1C=C(C(=O)N2CCN(Cc3ccc4c(c3)OCO4)CC2)O[C@@H](OCc2ccc(CO)cc2)C1,6%,-25%,10%,1%,0%
O=C(NC1CCCCC1)c1ccc(Br)o1,1%,-1%,5%,-12%,-8%
CCCC/C=C/[C@H](c1ccccc1)[C@H](CO)Cc1ccccc1,-13%,nt,nt,nt,nt
CC(C)(C)c1cc[n+](-c2[nH]c(=O)sc2/C=N/NC([S-])=Nc2ccccc2)cc1,8%,-4%,-1%,-3%,26%
N#C/C(=C\c1c[nH]c2ccccc12)C(=O)NCC1CCCO1 (centres undefined),4%,?,-3%,-54%,16%
Cn1c(=O)c2c(ncn2CC(=O)OCC(=O)c2ccc(Cl)cc2)n(C)c1=O,2%,0%,7%,nt,-1%
Cc1ccc(CC(=O)NCc2ccc(Cl)cc2)cc1,-7%,3.7µM*,?,10%,4.6µM*
COc1cc2cc(CCCOC(=O)c3cc(OC)c(OC)c(OC)c3)oc(=O)c2cc1OC,2%,?,12%,nt,-18%
NC(=O)c1ccc[n+](CC(=O)NCc2ccc(Cl)cc2)c1,nt,-1%,2%,1%,11%
COc1ccc(NS(=O)(=O)c2cccc(C(=O)Nc3ccccc3C(=O)O)c2)cc1,4%,-3%,14%,6%,-8%
SMILES,TDP1 block,DT40 TDP1 no CPT,uPA surface inh,miR-21 reporter,DT40 TDP1 CPT
COc1ccc(CNC(=O)c2cc(-c3cccc(Cl)c3)on2)cc1,8%,-29%,nt,-11%,?
CC1=NN(c2ccccc2)C(=O)C1N=Nc1cccc(O)c1 (centres undefined),7%,16µM*,-2%,-36%,16µM*
CCS(=O)(=O)c1nc(S(=O)(=O)c2ccc(C)cc2)c(N2CCCC(C)C2)s1 (centres undefined),3%,-19%,0%,0%,-29%
CCOc1cc(NCc2ccccc2)c2ncn(C(C)C)c2c1,12%,23µM*,-5%,nt,?
CCN(C(=O)c1oc2ccc(S(=O)(=O)N3CCCCCC3)cc2c1C)c1ccccc1,5%,15µM*,nt,?,23µM*
Cc1ccc(C)c(N2CCN(S(=O)(=O)c3cc(C(=O)Nc4cc(Cl)cc(Cl)c4)ccc3F)CC2)c1,10%,16µM*,nt,-3%,12µM*
CCc1ccc(C(C)(O)C(CN2CCOCC2)c2ccccc2)cc1 (centres undefined),nt,21µM*,-1%,3%,21µM*
CC1(C)CC(=O)c2cc(C(=O)Nc3cccc4ccccc34)c(=O)[nH]c2C1,nt,16µM*,nt,nt,?
CC(C)C(NCC(=O)Nc1ccccc1C(=O)NC1CC1)c1ccccc1 (centres undefined),1%,?,-1%,nt,16µM*
COc1ccc([N+](=O)[O-])cc1C(=O)Nc1ccc(Cc2ccncc2)cc1,6%,?,-6%,-38%,-12%
C/C(=N\NC(=O)CCc1c[nH]c2ccccc12)c1cccc([N+](=O)[O-])c1,4%,?,-6%,-18%,?
CC(C)CN1CCCC(N2CCN(c3cccc(Cl)c3)CC2)C1 (centres undefined),2%,-2%,-5%,0%,2%
Cc1c(CNCCCc2ccccc2)c(C(=O)O)c(C)n1Cc1ccccc1,8%,2%,3%,-1%,-20%
O=C(NCc1ccc(F)cc1)c1cccc2c1C(=O)c1ccc(N3CCOCC3)cc1S2(=O)=O,-8%,?,-6%,nt,23µM*
CCc1ccccc1Nc1nn2c(=O)c3ccc(C(=O)NC4CCCCC4)cc3nc2s1,3%,13µM*,nt,-1%,10µM*
Cc1onc(-c2ccccc2)c1C(=O)NNC(=S)NC(=O)c1ccc(Br)cc1,5%,?,-1%,-11%,?
O=C1C(N2CCOCC2)=C(n2nnc3ccccc32)C(=O)c2ccccc21,8%,3.3µM*,-16%,?,2.3µM*
Cc1ccc(/C=N\NC(=O)c2cncc(Br)c2)o1,0%,-4%,9%,-4%,-5%
CN(CCOc1ccc(Br)cc1)CC(O)COc1ccc(C#N)cc1 (centres undefined),7%,4.1µM*,-12%,17%,?
CCCCN(CCCC)Cc1cc2ccccc2c2c1COC2,2%,?,1%,0%,13µM*
COc1ccc(-c2c(C)nn3c(N)c(C#N)cnc23)cc1OC,3%,13µM*,-8%,-28%,7.3µM*
C[C@H](CO)N1C[C@H](C)[C@@H](CN(C)Cc2ccc3c(c2)OCO3)Oc2ccc(NS(C)(=O)=O)cc2C1=O,1%,5%,-9%,nt,-5%
CCOC(=O)CSc1nc(N)c(C#N)cc1C#N,-10%,16µM*,-18%,-72%,-28%
